Shown are actives, neighbours in structure and some others; about 0.5% of the full set was active somewhere.
TRb SRC2 PPI: inhibitors of human thyroid hormone receptor beta-SRC2 interaction | P10828 | TRbeta-SRC2 peptide binding, fluorescence polarization; receptor liganded with 1 µM T3 | Potency, µM (titrated, usually from 106 µM), inactives show at the highest dose activity change, negative = inhibition, most hits filed as inhibitors | 280,000 compounds, 0.065% hits | AID 1469; active = well fitted inhibition curve with a large enough effect; inconclusive = small, poorly fitted or top-dose-only effect, or effect the other way;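 also: potency is read from the fitted curve at half-maximal effect; plate controls were bound peptide for no effect and peptide without receptor for full effect; nearly all actives have a fitted effect of over 50% in size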
Target sequence (P10828 whole entry, looked up): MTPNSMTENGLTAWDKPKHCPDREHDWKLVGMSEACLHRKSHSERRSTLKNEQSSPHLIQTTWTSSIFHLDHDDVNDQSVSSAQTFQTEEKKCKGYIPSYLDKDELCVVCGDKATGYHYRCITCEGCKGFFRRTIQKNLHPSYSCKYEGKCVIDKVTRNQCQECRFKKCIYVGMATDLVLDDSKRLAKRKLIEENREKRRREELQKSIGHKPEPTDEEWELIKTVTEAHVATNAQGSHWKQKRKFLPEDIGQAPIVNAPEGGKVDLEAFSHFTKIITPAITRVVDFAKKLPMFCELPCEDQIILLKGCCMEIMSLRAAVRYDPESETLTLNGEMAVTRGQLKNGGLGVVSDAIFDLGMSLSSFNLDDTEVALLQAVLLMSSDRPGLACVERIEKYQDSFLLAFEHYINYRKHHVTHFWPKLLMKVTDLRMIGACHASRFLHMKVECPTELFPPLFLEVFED
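A fluorescence polarization screen tested compounds at multiple concentrations against complex formation between 0.6 uM TRb ligand-binding domain and 20 nM Texas Red SRC2 peptide, with 1 uM T3 present; readout after 5 hr.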
Menin-MLL TR inh: displaces Texas Red mutant MLL peptide from human menin. O00255. Menin + Texas Red MLL mutant peptide, fluorescence polarization. Potency, µM (top dose mostly 61.6 µM), inactives show at the highest dose FP activity change, negative = inhibition, most hits filed as inhibitors. 270,000 compounds, 0.23% hits; active = well fitted inhibition curve with a large enough effect in the polarisation, with a control signal flat, not every such curve was filed as active; inconclusive = small, poorly fitted or top-dose-only effect, or effect the other way, or a change in a side signal; inactive = no such curve, though single readings can be large or run the other way; the % refers to the polarisation; also: potency is read from the fitted curve at half-maximal effect; % of control where 0% means no effect
TR SRC2 fluor cs: counter-screen for TRb-SRC2 inhibitors: fluorescence interference. TRb/SRC2 Texas Red total fluorescence interference. Potency, µM (series often up to 106 µM), inactives show at the highest dose fluorescence change, negative = quenching. 280,000 compounds, 0.29% hits; active = well fitted curve in either direction with a large enough effect; inconclusive = small, poorly fitted or top-dose-only effect; also: potency is read from the fitted curve at half-maximal effect; % is scaled to controls: 0 for no effect and ±100 for the full control effect
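Flags fluorescent or light-absorbing compounds by total fluorescence, S + 2P, at 555 nm excitation and 632 nm emission. Mixture: 20 nM Texas Red SRC2 peptide, 0.6 uM human TRb LBD, 1 uM T3, 5% DMSO; compound exposure 5 h at ambient temperature.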
GoLoco inh red: blocks human Gai1 binding to RGS12 GoLoco peptide, red readout. P63096. Gai1:RGS12 GoLoco peptide FP, rhodamine, 10 min. Potency, µM (series often up to 61.6 µM), for the others: at the top dose activity, negative = inhibition, hits mostly inhibitors. 230,000 compounds, 0.44% hits; active = well fitted inhibition curve with a large enough effect, not every such curve was filed as active; inactive = no such curve, though single readings can be large or run the other way; also: potency is read from the fitted curve at half-maximal effect; % is scaled to controls: 0 for no effect and ±100 for the full control effect; nearly all actives have a fitted effect of over 30% in size
MLL CXXC-DNA inh: MLL CXXC-DNA interaction inhibition. AID 2662. MLL-CXXC / FITC-HOXA9 DNA fluorescence polarization. Potency, µM (titrated, usually from 115 µM), for the others: at the top dose activity change, negative = inhibition, most hits filed as inhibitors. 290,000 compounds, 0.037% hits. Q03164; active = well fitted inhibition curve with a large enough effect in the polarisation, with a control signal flat, not every such curve was filed as active; inconclusive = small, poorly fitted or top-dose-only effect, or effect the other way, or a change in a side signal; inactive = no such curve, though single readings can be large or run the other way; the % refers to the polarisation; also: potency is read from the fitted curve at half-maximal effect
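Steps: dispense CXXC domain solution (7 uM) → pin compounds or unlabeled HOX-A9 DNA control → 5 min ambient → add FLSN-HOX-A9 solution (50 nM) → spin → 30 min ambient → fluorescence polarization. Tris pH 7.5/NaCl/DTT/BSA buffer.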
Menin-MLL FL inh: menin-MLL binding inhibition, fluorescein peptide | 290,000 tested, under 10 active | FP activity change, % at 61.4 µM | AID 1766 | Fluorescence polarization, fluorescein-MLL peptide displacement from menin; active = well fitted curve in the direction sought with a large enough effect in the polarisation, not every such curve was filed as active; inconclusive = small, poorly fitted or top-dose-only effect, or effect the other way, or a change in a side signal; inactive = no such curve, though single readings can be large or run the other way; the % refers to the polarisation; also: % of control where 0% means no effect
* hit, by the source's call; ? = inconclusive; / = not tested or not shown; ! = repeats disagree; [ ] = another dose, or the depositor's remark.

SMILES	TRb SRC2 PPI	Menin-MLL TR inh	TR SRC2 fluor cs	GoLoco inh red	MLL CXXC-DNA inh	Menin-MLL FL inh
CC(C)(O)C1Cc2cc(/C=C/C(=O)O)c(O)cc2O1 (stereo not drawn)	1%	4%	-5%	28µM*	3%	3
OCCOCCOCCOCCO	2%[201 µM]	/	-2%[201 µM]	/	/	/
O=c1cc2oc3cc(O)c(O)cc3c(-c3ccccc3O)c-2cc1O	18µM*	/	40µM*[fluorescent]	7.9µM*	?	?
CCOC(=O)N1CCN(Cc2nc3cc(NC(C)=O)ccc3n2C(C)C)CC1	-10%	/	1%	/	/	/
CN(C)CCOCCN(C)C	-1%[201 µM]	/	-6%[201 µM]	/	/	/
CC1CC(OCC(O)CN2CCOCC2)CC(C)(C)C1 (stereo not drawn)	-2%	2%	2%	8%	22%	-1
Cc1cc(F)ccc1NC(=O)C(c1ccccc1)N1Cc2ccccc2C1=O (stereo not drawn)	-5%	/	4%	/	/	/
Cc1cccc(N2C(=O)c3cccc4c(N(C)CCO)ccc(c34)C2=O)c1	-1%	12%	-6%	25µM*	?	?
COc1ccc(CNc2nc(-c3ccco3)nn2C(=O)CC(C)C)cc1	-13%	/	79µM*[quencher]	/	/	/
COc1ccc2c(c1)c1c(c(=O)n(Cc3ccccc3)c(=O)n1Cc1cc(C)ccc1C)n2C	-1%	/	0%	/	/	/
COc1ccccc1N1CCN(/N=C/c2cc(OC)c(O)c(OC)c2)CC1	-4%	-20%	1%	2.8µM*	-10%	9
CCCN1CCCc2ccccc21	-8%	25µM*	-2%	5%	-9%	1
OCCCNC(=S)Nc1ccc2nc(-c3ccccn3)c(-c3ccccn3)nc2c1	-1%	/	-1%	2%	-6%	-21
Cc1cc(C)c(OCCOCCn2c(-c3ccc(Cl)cc3)nc3ccccc3c2=O)c(C)c1	2%	/	-4%	/	/	/
NC(=O)SCC(=O)Nc1cccc(Cl)c1	-3%	22µM*	-4%	35%	12%	10
Fc1ccccc1-c1nc2ccccc2[nH]1	-5%[53 µM]	2%	0%[53 µM]	16%	4%	-1
CCCCN(CC)CCNC(=O)c1cc2c(-c3ccc(Cl)cc3)nn(C)c2s1	1%	18µM*	-1%	/	-1%	1
O=C1CCCC(O)=C1N=Nc1cccc(C(=O)O)c1	-27%	9%	3%	-21%	17%	0
COC(=O)c1ccc(C2C=C(c3ccc(Cl)cc3)Nc3nc4ccccc4n32)cc1 (stereo not drawn)	-27%	/	0.14µM*[quencher]	/	/	/
COc1c2c(cc3c1C(CC(=O)c1c(O)c(OC)c4occc4c1OC)[N+](C)(C)CC3)OCO2 (stereo not drawn)	-4%	-7%	-6%	3%	/	-2
CCOC(=O)c1ccc(NC(=O)CN2C(=O)c3cccnc3Oc3ccc(Cl)cc32)cc1	-1%	/	-29%	/	/	/
COc1cc(O)c(C(=O)/C=C/c2ccccc2)c(OC)c1	4%	20%	0%	25µM*!	35%	-1
CC1(C)CC(Nc2ccc(Nc3ccccc3)cc2)CC(C)(C)N1	-1%	20µM*	-4%	-1%[14.2 µM]	-3%	2
COC1=CC(=O)C=C(OC)C1=O	11%	?	0%	20µM*	/	?
Cc1ccccc1NC(=O)CSc1nc2c(oc3ccccc32)c(=O)n1-c1ccccc1F	-4%	/	?	/	/	/
SMILES	TRb SRC2 PPI	Menin-MLL TR inh	TR SRC2 fluor cs	GoLoco inh red	MLL CXXC-DNA inh	Menin-MLL FL inh
CCn1c(C(=O)N2CCC(C(=O)NCc3ccc(OC)cc3)CC2)cc2sccc21	/	-2%	/	/	-1%	0
COc1cc(-c2cc(OC)c3c(C)oc(C)c3c(=O)c2)ccc1OC(=O)c1cccc(Cl)c1	?	/	501µM*[quencher]	/	/	/
CCN1c2ccccc2N(C)C1(C)c1ccccc1 (stereo not drawn)	?	?	45µM*[fluorescent]	8.9µM*	4%	?
CCCn1cc(S(=O)(=O)c2cc(C)ccc2C)c(=O)c2cc(F)c(N3CCOCC3)cc21	?	/	25µM*[quencher]	/	/	/
CCOC(=O)c1c(NC(=O)Cc2coc3cc(C)cc(C)c23)sc2c1CCC2	?	/	0.025µM*[quencher]	/	/	/
O=C(CS(=O)(=O)c1cccc2nsnc12)NCc1ccc(Cl)cc1	-18%	/	1.8µM*[quencher]	/	/	/
CC(C)Cc1c(C(=O)O)c(C(F)F)nc(C(F)(F)F)c1C1=NCCS1	0%[201 µM]	/	-2%[201 µM]	/	/	/
Nc1ccc(N2CCCCCC2)cc1	45µM*	?	25%	-10%	-2%	3
N#Cc1cccc(-c2nc3cnc(N4CCOCC4)nc3n(Cc3ccc(F)cc3)c2=O)c1	/	9%	/	0%	/	-1
COc1ccc2c(c1)Cc1sc(NC(=O)c3ccccc3)nc1-2	3%	?	-1%	4%	15%	1
COc1ccc(N2CCN(c3oc(-c4ccc(COc5cccc(C)c5)o4)nc3C#N)CC2)cc1	-6%	/	?	/	/	/
COC(=O)c1cccc(C(=O)OC)c1	-6%[201 µM]	/	-5%[201 µM]	/	/	/
CC(C)c1ccc(N2C(=O)/C(=C/N(C)C)SC2=S)cc1	?	/	28µM*[fluorescent]	-183%	?	?
CN(C)c1ccc(C(c2ccccc2)c2ccc(N(C)C)cc2)cc1	7%[201 µM]	/	1%[201 µM]	/	/	/
CN(C)c1ccc(C=Nc2ccc(N(C)C)cc2)cc1	50µM*	?	?	10%	2%	1
COc1ccccc1-c1cc(C(=O)Nc2ccc(F)cc2F)no1	-5%	11µM*	1%	-1%	-10%	5
